Measurements as given in ChEMBL document CHEMBL3988442, “University of Dundee, Small-Polar-MMV Screening Library” (2021).

Target: AMP-activated protein kinase, AMPK (Homo sapiens) (UniProt P54646+O43741+P54619+Q9UGJ0+Q9Y478+Q13131+Q9UGI9)
Assay: AMP-dependent Kinase enzyme assay. An in vitro enzyme assay that detects ADP turnover that is directly proportional to AMPK activity. This uses naive AMPK that is activated during the assay with MK-8722
Assay type: functional
Design: scale not given: direction of the effect not stated beside the values
Settings: 30 µM

With `COC1CCN(c2ccc(F)cc2CN(C)C(=O)c2cc[nH]n2)CC1` as the molecule, how does the Percent Effect read?
The Percent Effect was 12.3%.

How did the Percent Effect turn out when `COCc1ncc(CN2CCC3(CCNC(=O)CC3)CC2)cn1` was run?
Its Percent Effect is 0.0611%.

With `COCC(=O)N1CCC(c2c(C(=O)N(C)C)sc3ncccc23)C1` (stereo not given) as the molecule, how does the Percent Effect read?
The Percent Effect was 1.82%.

With `Cc1ccc(-c2noc(C3CCN3C(=O)c3ccn(C)n3)n2)s1` (stereo not given) as the molecule, how does the Percent Effect read?
The Percent Effect was 12%.

`Cc1nc(CNC(=O)c2cc(COc3cccc(F)c3)[nH]n2)n[nH]1` was tested. Which Percent Effect did it give?
The Percent Effect was 0.77%.

With `N#Cc1ccc(Cl)cc1NCC1CC1` as the molecule, how does the Percent Effect read?
The Percent Effect was 5.1%.

`CC(C)(C)c1n[nH]cc1CNC1CCC(OCC(F)(F)F)CC1` (stereo not given) was tested. Which Percent Effect did it give?
The Percent Effect was 3.73%.

For `Cc1ccc(Cl)c(C)c1NC(=O)N1CCCN(Cc2ccccn2)CC1`, which Percent Effect is on record?
Its Percent Effect is 2.6%.

Which Percent Effect does the source give for `COCc1ncc(CN2CCC3(CCC(=O)N(CC(C)O)C3)CC2)cn1` (stereo not given) here?
The Percent Effect was -3.44%.

How did the Percent Effect turn out when `O=C(NCC1CCOC1)c1cc(-c2cccc(Cl)c2)[nH]n1` (stereo not given) was run?
Its Percent Effect is 7.17%.

For `Cc1cc(C2CCCN(CCc3ccc4c(c3)CCO4)C2)n[nH]1` (stereo not given), which Percent Effect is on record?
Its Percent Effect is 3.65%.

How did the Percent Effect turn out when `Cc1cccc(N2CCN(C(=O)CNCCn3cc(C)cn3)CC2)c1` was run?
The Percent Effect was -4.92%.

How did the Percent Effect turn out when `NC1CCc2nc(-c3cccnc3)nc(Nc3ccc(F)cc3)c2C1` (stereo not given) was run?
The Percent Effect was 27.2%.

For `CC(C)(C)C(=O)NCCc1cc(N2CCOCC2)nc(NC2CC2)n1`, which Percent Effect is on record?
The Percent Effect was 17.4%.

`CC(CN(C)Cc1cccc(-n2cccn2)c1)C(F)(F)F` (stereo not given) was tested. Which Percent Effect did it give?
Its Percent Effect is -9.02%.

For `CCOc1cc(Cl)ccc1CNC(=O)c1ccc(=O)n(C)c1`, which Percent Effect is on record?
Its Percent Effect is 10.5%.

For `CC(C)N(Cc1ccccn1)C(=O)CCC(=O)c1ccccc1`, which Percent Effect is on record?
Its Percent Effect is -4.49%.

With `OCCc1ncnn1Cc1cccc(Cl)c1` as the molecule, how does the Percent Effect read?
Its Percent Effect is 32.2%.

With `C[C@@H]1CN(C(=O)C2(Cn3cccn3)CC2)CC[C@@]1(O)C1CCOCC1` as the molecule, how does the Percent Effect read?
The Percent Effect was 6.2%.

`COc1ccc(C(=O)N2C[C@@H](NC(=O)N(C)C)[C@H](C(C)C)C2)c(OC)n1` was tested. Which Percent Effect did it give?
The Percent Effect was 1.82%.

With `CCCC(=O)Nc1cnn(CC(=O)Nc2ccc(SC)cc2)c1` as the molecule, how does the Percent Effect read?
Its Percent Effect is -33.2%.

How did the Percent Effect turn out when `Cc1ccc(S(=O)(=O)N2CCN(Cc3ccncc3)CC2)c(Cl)c1` was run?
The Percent Effect was -6.37%.

Which Percent Effect does the source give for `CC(N)C(=O)N1CCC(Oc2cccc(C(F)(F)F)c2)CC1` (stereo not given) here?
Its Percent Effect is -2.71%.

For `Cc1ncoc1C(=O)N1CCCC(c2ccc3c(N)nn(C)c3n2)C1` (stereo not given), which Percent Effect is on record?
Its Percent Effect is 11.4%.

For `COc1cc(N2CCN(Cc3ccsc3)C(CCO)C2)nc(N)n1` (stereo not given), which Percent Effect is on record?
Its Percent Effect is -5.18%.

With `CC(C)c1noc(C(C)N2CCN(Cc3noc(C4CC4)n3)CC2)n1` (stereo not given) as the molecule, how does the Percent Effect read?
The Percent Effect was -0.511%.

For `Cc1noc(CCCC(=O)N2CCNC(=O)C2)n1`, which Percent Effect is on record?
Its Percent Effect is -2.32%.

With `Cc1cc(NCCc2nc(C)cs2)nc(-c2cccnc2)n1` as the molecule, how does the Percent Effect read?
The Percent Effect was 5.81%.

How did the Percent Effect turn out when `CCC(C)NC(=O)Nc1cccc(OCCCC#N)c1` (stereo not given) was run?
The Percent Effect was -4.6%.

For `O=C1NCCN(C(=O)CN2CCOC2=O)C1c1cccc(F)c1` (stereo not given), which Percent Effect is on record?
The Percent Effect was -8.21%.

For `O=C1NCCN2CCN(Cc3ccc(Cl)c(Cl)c3)CC12` (stereo not given), which Percent Effect is on record?
Its Percent Effect is -0.338%.

`CCC1COCCN1C(=O)NCc1nccn1Cc1ccccc1` (stereo not given) was tested. Which Percent Effect did it give?
The Percent Effect was -0.566%.

How did the Percent Effect turn out when `O=C(NCCc1ccncc1)c1cccc(S(=O)(=O)NC2CC2)c1` was run?
Its Percent Effect is -4.52%.

`CC(C)COc1cncc(N2CCCN(CC(F)(F)F)CC2)n1` was tested. Which Percent Effect did it give?
Its Percent Effect is 3.81%.

Which Percent Effect does the source give for `CC(C)[C@@H]1CN(C(=O)C2(c3ccccc3)CC2)C[C@H]1C(=O)O` here?
The Percent Effect was -2.56%.

Which Percent Effect does the source give for `COC(=O)c1ncccc1N1CCC(C(O)c2ccccc2)CC1` (stereo not given) here?
Its Percent Effect is 12.8%.

For `CCN(CC)S(=O)(=O)c1cc(Br)ccc1OC`, which Percent Effect is on record?
The Percent Effect was -4.57%.

How did the Percent Effect turn out when `Cc1noc(-c2ccc(N(C)Cc3cccnc3)nc2)n1` was run?
The Percent Effect was -3.84%.

How did the Percent Effect turn out when `CCC(c1ccccc1)S(=O)(=O)CCO` (stereo not given) was run?
Its Percent Effect is 0.669%.

How did the Percent Effect turn out when `O=C(C1CC(c2cccc(F)c2)=NO1)N1CCc2ccccc21` (stereo not given) was run?
The Percent Effect was 13.6%.
